Test results taken from PubChem BioAssay (NCI).
About 83,000 compounds went through this panel and 20% of them were active in at least one assay; those are over-represented in the sample as a whole.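 Note: values are percent growth. 100 is the growth of untreated cells, values between 100 and 0 indicate rising inhibition; between -100 and 0 indicates cell death.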 Calls of active or inactive are those of the source. The calls were made as follows: active = growth percent below 10; inactive = the rest.

These compounds were tested on SK-MEL-2 melanoma (assay: NCI-60 one-dose screen, 48 h (100 = growth as untreated, 0 = no growth, -100 = all killed)). Details: 10 µM unless noted.

SMILES	growth
OCCn1cc(-c2nc3ccc4[nH]ncc4c3c3c2CCCC3)cn1	43.3% (inactive)
O=C1Nc2cc(-c3ccc(NS(=O)(=O)c4ccc([N+](=O)[O-])cc4)cc3)ccc2/C1=C/c1ccc[nH]1	13.9% (inactive)
O=C(Cn1c(-c2ccccc2)nc2ccccc21)N=Nc1c(O)[nH]c2ccc(Br)cc12	-8.9% (active)
Cc1nc2sccn2c1-c1nnc(SCc2ccccc2)o1	87% (inactive)
CCC1(OC(=O)c2ccccc2SSCCOC(=O)CCCCC2SCC3NC(=O)NC32)C(=O)OCc2c1cc1n(c2=O)Cc2cc3ccccc3nc2-1 (stereo unspecified)	103% (inactive)
C=CC(=O)Nc1ccc(C(=O)/C=C/c2ccc(N(C)C)cc2)c(O)c1	3.4% (active)
COc1ccc(C(=O)c2cc(C(C)=O)c3c(C)cc(C)cn23)cc1	70.9% (inactive)
Cc1ccc(S(=O)(=O)N(CCn2ccnc2[N+](=O)[O-])CCn2ccnc2[N+](=O)[O-])cc1	105% (inactive)
Cc1ccc(S(=O)(=O)Nc2ccc(-c3ccc4c(c3)NC(=O)/C4=C\c3ccc[nH]3)cc2)cc1	105% (inactive)
COc1ccc2c(c1)C(=O)N(C)C2C1c2c(cc3c(c2OC)OCO3)CCN1C (stereo unspecified)	57.5% (inactive)
Cc1ccc(C2CC(c3ccc(NC(=O)Nc4ccccc4)cc3)=NN2c2ccc(S(N)(=O)=O)cc2)cc1 (stereo unspecified)	-81.7% (active)
COC(=O)c1cc(C(=O)C(Br)Br)n2c1ccc1c3ccccc3ccc12	104% (inactive)
COc1ccc2c(c1)N=c1c-2cc2c(O)[nH]c(=S)n2c1=O	41.9% (inactive)
O=Cc1cncc(-c2ccc3ncnc(N4CCc5cc(F)c(Cl)cc54)c3c2)c1	24.5% (inactive)
CC1=C(C(=O)OC(C)C)C(c2ccc(O)cc2)NC(=O)N1 (stereo unspecified)	96.5% (inactive)
COC(=O)CSC1=C(C)C(=O)C(OC)=C(OC)C1=O	103% (inactive)
O=C1Nc2ccccc2/C1=C/C(=O)c1cc2ccccc2oc1=O	99.5% (inactive)
COC(=O)c1ccc(-c2c(-c3ccccc3)c(F)c3oc(C(=O)OC)c(N)c3c2-c2ccccc2)cc1	99.6% (inactive)
COc1cc(-c2ccc3ncnc(N4CCc5ccc(Cl)cc54)c3c2)cnc1Cl	54.2% (inactive)

SMILES	growth
Oc1cncc(-c2ccc3ncnc(N4CCc5cc(F)c(Cl)cc54)c3c2)c1	66.4% (inactive)
Nc1cc(-c2c[nH]c3ccc(F)cc23)nc2cc(-c3c[nH]c4ccccc34)nn12	-16.8% (active)
C/C(=N\Nc1ccc(S(N)(=O)=O)cc1)c1cnn(-c2cc(=O)[nH]c3ccc(Br)cc23)c1C	20% (inactive)
O=C(Cn1c(-c2ccccc2)nc2ccccc21)N=Nc1c(O)[nH]c2ccc(Cl)cc12	17.6% (inactive)
COC(=O)c1c(C(=O)OC)c2ccc3c4ccccc4ccc3n2c1C(=O)OC	108% (inactive)
COc1sc(/C=N/NC(=O)c2[nH]c3ccc(Br)cc3c2-c2ccccc2)cc1Br	15.4% (inactive)
O=C(NNC(=O)c1ccc(OCc2nc3ccc(Cl)cc3[nH]2)cc1)Nc1ccc(Cl)c(Cl)c1	72.7% (inactive)
COc1ccc(NC(=O)CSc2nnc(-c3ccc(-c4nc5ccc(Cl)cc5[nH]4)cc3)o2)cc1	39.4% (inactive)
O=C1Nc2ccc(F)cc2/C1=C/C(=O)c1cc2ccccc2oc1=O	102% (inactive)
Cn1cc(-c2cc(N)n3nc(-c4c[nH]c5ccccc45)cc3n2)c2ccccc21	-88.2% (active)
COc1nc(N)ncc1-c1ccc2ncnc(N3CCc4cc(F)c(Cl)cc43)c2c1	25.7% (inactive)
CN1CCN(C(=O)Oc2cc3c(c4ccccc24)[C@H](CCl)CN3C(=O)c2cc3cc(OCCCN4CCC4)ccc3[nH]2)[C@@H]2CSSC[C@H]21	-83.7% (active)
COc1ccc2[nH]cc(-c3cc4nc(-c5cn(C)c6ncccc56)cc(N)n4n3)c2c1	97.2% (inactive)
COc1ccc(N=Nc2c(N)nn3c(-c4ccc(OC)c(OC)c4)ccnc23)cc1	103% (inactive)
Cc1ccc2nc(NC(=O)Nc3cccc(Cl)c3)sc2c1	114% (inactive)
COc1ccc(Nc2ncnc3sc4c(c23)CCN(Cc2ccccc2)C4)cc1	87.4% (inactive)
O=C1/C(=C/C=C/c2ccco2)SC(=S)N1CC(=S)C1C=CS(=O)(=O)C1 (stereo unspecified)	88.1% (inactive)
CC1=C(C(=O)OCc2ccccc2)C(c2cccc3ccccc23)n2c(nc3ccccc32)N1 (stereo unspecified)	18% (inactive)
CN(C)c1nc(NCCNS(=O)(=O)c2ccc(C(=O)/C=C/c3ccccc3)cc2)nc(N2CCOCC2)n1	97.6% (inactive)

The compounds below were run on EKVX NSCLC in the same assay as above. Details: 10 µM unless noted.

SMILES	growth
OCCn1cc(-c2nc3ccc4[nH]ncc4c3c3c2CCCC3)cn1	32.8% (inactive)
O=C1Nc2cc(-c3ccc(NS(=O)(=O)c4ccc([N+](=O)[O-])cc4)cc3)ccc2/C1=C/c1ccc[nH]1	3.18% (active)
O=C(Cn1c(-c2ccccc2)nc2ccccc21)N=Nc1c(O)[nH]c2ccc(Br)cc12	-23.3% (active)
Cc1nc2sccn2c1-c1nnc(SCc2ccccc2)o1	87.5% (inactive)
CCC1(OC(=O)c2ccccc2SSCCOC(=O)CCCCC2SCC3NC(=O)NC32)C(=O)OCc2c1cc1n(c2=O)Cc2cc3ccccc3nc2-1 (stereo unspecified)	52.1% (inactive)
C=CC(=O)Nc1ccc(C(=O)/C=C/c2ccc(N(C)C)cc2)c(O)c1	17.3% (inactive)
COc1ccc(C(=O)c2cc(C(C)=O)c3c(C)cc(C)cn23)cc1	49.4% (inactive)
Cc1ccc(S(=O)(=O)N(CCn2ccnc2[N+](=O)[O-])CCn2ccnc2[N+](=O)[O-])cc1	95.5% (inactive)
Cc1ccc(S(=O)(=O)Nc2ccc(-c3ccc4c(c3)NC(=O)/C4=C\c3ccc[nH]3)cc2)cc1	35.7% (inactive)
COc1ccc2c(c1)C(=O)N(C)C2C1c2c(cc3c(c2OC)OCO3)CCN1C (stereo unspecified)	62.6% (inactive)
Cc1ccc(C2CC(c3ccc(NC(=O)Nc4ccccc4)cc3)=NN2c2ccc(S(N)(=O)=O)cc2)cc1 (stereo unspecified)	-95.1% (active)
COC(=O)c1cc(C(=O)C(Br)Br)n2c1ccc1c3ccccc3ccc12	43.3% (inactive)
COc1ccc2c(c1)N=c1c-2cc2c(O)[nH]c(=S)n2c1=O	48.7% (inactive)
O=Cc1cncc(-c2ccc3ncnc(N4CCc5cc(F)c(Cl)cc54)c3c2)c1	0.858% (active)
CC1=C(C(=O)OC(C)C)C(c2ccc(O)cc2)NC(=O)N1 (stereo unspecified)	96.1% (inactive)
COC(=O)CSC1=C(C)C(=O)C(OC)=C(OC)C1=O	91% (inactive)
O=C1Nc2ccccc2/C1=C/C(=O)c1cc2ccccc2oc1=O	89.6% (inactive)
COC(=O)c1ccc(-c2c(-c3ccccc3)c(F)c3oc(C(=O)OC)c(N)c3c2-c2ccccc2)cc1	90.4% (inactive)
COc1cc(-c2ccc3ncnc(N4CCc5ccc(Cl)cc54)c3c2)cnc1Cl	2.35% (active)

SMILES	growth
Oc1cncc(-c2ccc3ncnc(N4CCc5cc(F)c(Cl)cc54)c3c2)c1	59.2% (inactive)
Nc1cc(-c2c[nH]c3ccc(F)cc23)nc2cc(-c3c[nH]c4ccccc34)nn12	7.95% (active)
C/C(=N\Nc1ccc(S(N)(=O)=O)cc1)c1cnn(-c2cc(=O)[nH]c3ccc(Br)cc23)c1C	72.1% (inactive)
O=C(Cn1c(-c2ccccc2)nc2ccccc21)N=Nc1c(O)[nH]c2ccc(Cl)cc12	9.78% (active)
COC(=O)c1c(C(=O)OC)c2ccc3c4ccccc4ccc3n2c1C(=O)OC	97% (inactive)
COc1sc(/C=N/NC(=O)c2[nH]c3ccc(Br)cc3c2-c2ccccc2)cc1Br	13.5% (inactive)
O=C(NNC(=O)c1ccc(OCc2nc3ccc(Cl)cc3[nH]2)cc1)Nc1ccc(Cl)c(Cl)c1	91.9% (inactive)
COc1ccc(NC(=O)CSc2nnc(-c3ccc(-c4nc5ccc(Cl)cc5[nH]4)cc3)o2)cc1	23.3% (inactive)
O=C1Nc2ccc(F)cc2/C1=C/C(=O)c1cc2ccccc2oc1=O	90.3% (inactive)
Cn1cc(-c2cc(N)n3nc(-c4c[nH]c5ccccc45)cc3n2)c2ccccc21	-96.1% (active)
COc1nc(N)ncc1-c1ccc2ncnc(N3CCc4cc(F)c(Cl)cc43)c2c1	24.2% (inactive)
CN1CCN(C(=O)Oc2cc3c(c4ccccc24)[C@H](CCl)CN3C(=O)c2cc3cc(OCCCN4CCC4)ccc3[nH]2)[C@@H]2CSSC[C@H]21	-50.6% (active)
COc1ccc2[nH]cc(-c3cc4nc(-c5cn(C)c6ncccc56)cc(N)n4n3)c2c1	55.1% (inactive)
COc1ccc(N=Nc2c(N)nn3c(-c4ccc(OC)c(OC)c4)ccnc23)cc1	103% (inactive)
Cc1ccc2nc(NC(=O)Nc3cccc(Cl)c3)sc2c1	87.7% (inactive)
COc1ccc(Nc2ncnc3sc4c(c23)CCN(Cc2ccccc2)C4)cc1	75.8% (inactive)
O=C1/C(=C/C=C/c2ccco2)SC(=S)N1CC(=S)C1C=CS(=O)(=O)C1 (stereo unspecified)	94% (inactive)
CC1=C(C(=O)OCc2ccccc2)C(c2cccc3ccccc23)n2c(nc3ccccc32)N1 (stereo unspecified)	41.9% (inactive)
CN(C)c1nc(NCCNS(=O)(=O)c2ccc(C(=O)/C=C/c3ccccc3)cc2)nc(N2CCOCC2)n1	77.6% (inactive)
